Holding throughout (assay): DAPPL (digital affinity profiling via proximity ligation, sequencing); 10 mM Tris-HCl pH 7.5, 50 mM NaCl, 1 mM DTT, 4% glycerol, room temperature, 30 min; GST-TFs on glutathione beads, 16-mer random dsDNA library, 0.1% formaldehyde crosslink after washing; high values mean tight binding
In assay [1] the target is T1, FEV (Homo sapiens, UniProt Q99581 1-238).
T1 sequence: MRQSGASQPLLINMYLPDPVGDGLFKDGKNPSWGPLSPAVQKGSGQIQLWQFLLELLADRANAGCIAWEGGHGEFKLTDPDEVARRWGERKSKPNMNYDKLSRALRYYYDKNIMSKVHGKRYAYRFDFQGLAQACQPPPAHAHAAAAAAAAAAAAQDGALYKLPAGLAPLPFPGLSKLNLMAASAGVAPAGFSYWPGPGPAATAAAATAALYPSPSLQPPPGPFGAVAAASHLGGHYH
To be noted: protein: recombinant; tags: N-terminal GST; dsDNA, one strand shown. The method, boiled down: (§1)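 Beads coated with glutathione captured GST-fused human transcription factors that had been expressed in yeast, and the factors were then given DNA barcodes and pooled with a tag-only sample. The pools were incubated with 200 nmole of a random double-stranded 16-mer DNA library in Tris/NaCl/DTT/glycerol buffer for 30 min at room temperature, washed, crosslinked with 0.1% formaldehyde and proximity-ligated with BsaI/T4 ligase at 37 °C for 1 h. PCR amplification and Illumina NextSeq500 sequencing came last. Binding signal is each hexamer's read frequency for a factor divided by its frequency for the tag-only sample.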

The target in assay [2] is ETV5 (Homo sapiens, UniProt P41161 1-510). The settings on record: protein: recombinant; tags: N-terminal GST; dsDNA, one strand shown. An outline of the steps:
as §1

The target in assay [3] is HSF1 (Homo sapiens, UniProt Q00613 1-529). The settings on record: protein: recombinant; tags: N-terminal GST; chain copies: 3; dsDNA, one strand shown. The method, boiled down:
as §1

Assay [4] has as its target T2, SPIC (Homo sapiens, UniProt Q8N5J4 1-248).
T2 sequence: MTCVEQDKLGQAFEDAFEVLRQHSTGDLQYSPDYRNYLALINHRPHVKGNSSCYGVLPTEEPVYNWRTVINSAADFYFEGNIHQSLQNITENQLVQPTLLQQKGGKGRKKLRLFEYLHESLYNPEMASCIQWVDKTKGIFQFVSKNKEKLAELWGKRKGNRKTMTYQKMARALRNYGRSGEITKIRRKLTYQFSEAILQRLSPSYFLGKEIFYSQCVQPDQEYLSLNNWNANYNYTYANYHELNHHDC
The settings on record: protein: recombinant; tags: N-terminal GST; dsDNA, one strand shown. An outline of the steps:
as §1

Assay [5] concerns the target ELF4 (Homo sapiens, UniProt Q99607 1-663). The settings on record: protein: recombinant; tags: N-terminal GST; dsDNA, one strand shown. An outline of the steps:
as §1

For assay [6], the target named is T3, ELK4 (Homo sapiens, UniProt P28324-2 1-405).
T3 sequence: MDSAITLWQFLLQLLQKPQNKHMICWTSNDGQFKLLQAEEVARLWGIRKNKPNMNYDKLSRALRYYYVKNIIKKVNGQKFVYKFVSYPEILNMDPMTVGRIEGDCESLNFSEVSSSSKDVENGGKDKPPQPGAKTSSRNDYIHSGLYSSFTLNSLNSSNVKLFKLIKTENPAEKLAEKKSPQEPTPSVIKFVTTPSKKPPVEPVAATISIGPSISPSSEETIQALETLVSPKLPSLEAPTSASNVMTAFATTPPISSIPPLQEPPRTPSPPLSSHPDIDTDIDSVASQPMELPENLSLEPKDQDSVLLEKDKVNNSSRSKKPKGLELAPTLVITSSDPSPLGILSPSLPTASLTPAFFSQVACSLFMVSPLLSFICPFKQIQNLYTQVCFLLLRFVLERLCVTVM
To be noted: protein: recombinant; tags: N-terminal GST; dsDNA, one strand shown. The method, boiled down: as §1

Assay [7] has as its target T4, ETV2 (Homo sapiens, UniProt O00321 1-342).
T4 sequence: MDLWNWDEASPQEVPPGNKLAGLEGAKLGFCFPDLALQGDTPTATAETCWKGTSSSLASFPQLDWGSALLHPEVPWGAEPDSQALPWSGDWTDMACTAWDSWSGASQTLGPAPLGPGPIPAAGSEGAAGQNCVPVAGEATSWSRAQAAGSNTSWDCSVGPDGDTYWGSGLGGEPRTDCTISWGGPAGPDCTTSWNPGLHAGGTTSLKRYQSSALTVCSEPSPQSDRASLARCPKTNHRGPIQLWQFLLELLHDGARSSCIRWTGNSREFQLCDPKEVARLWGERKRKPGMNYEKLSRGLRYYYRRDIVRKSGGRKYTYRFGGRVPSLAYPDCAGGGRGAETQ
To be noted: protein: recombinant; tags: N-terminal GST; dsDNA, one strand shown. The method, boiled down:
as §1

Assay [8] addresses T5, ELF3 (Homo sapiens, UniProt P78545 1-371).
T5 sequence: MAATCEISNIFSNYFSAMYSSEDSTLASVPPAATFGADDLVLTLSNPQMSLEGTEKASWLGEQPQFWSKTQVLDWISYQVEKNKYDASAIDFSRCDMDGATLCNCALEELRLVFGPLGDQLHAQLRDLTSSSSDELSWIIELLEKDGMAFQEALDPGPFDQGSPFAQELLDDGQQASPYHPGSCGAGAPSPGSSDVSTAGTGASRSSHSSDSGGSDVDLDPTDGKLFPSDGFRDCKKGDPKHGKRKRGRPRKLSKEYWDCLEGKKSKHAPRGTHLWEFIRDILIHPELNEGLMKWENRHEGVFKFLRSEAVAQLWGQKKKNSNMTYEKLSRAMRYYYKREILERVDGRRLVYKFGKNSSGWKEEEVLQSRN
To be noted: protein: recombinant; tags: N-terminal GST; dsDNA, one strand shown. The method, boiled down: as §1

Assay [9] deals with CRX (Homo sapiens, UniProt O43186 1-299). The settings on record: protein: recombinant; tags: N-terminal GST; dsDNA, one strand shown. An outline of the steps:
as §1

Assay [10] addresses ETV1 (Homo sapiens, UniProt P50549 1-477). To be noted: protein: recombinant; tags: N-terminal GST; dsDNA, one strand shown. The method, boiled down: as §1
The target of assay [11] is T6, ERF (Homo sapiens, UniProt P50548 1-548).
T6 sequence: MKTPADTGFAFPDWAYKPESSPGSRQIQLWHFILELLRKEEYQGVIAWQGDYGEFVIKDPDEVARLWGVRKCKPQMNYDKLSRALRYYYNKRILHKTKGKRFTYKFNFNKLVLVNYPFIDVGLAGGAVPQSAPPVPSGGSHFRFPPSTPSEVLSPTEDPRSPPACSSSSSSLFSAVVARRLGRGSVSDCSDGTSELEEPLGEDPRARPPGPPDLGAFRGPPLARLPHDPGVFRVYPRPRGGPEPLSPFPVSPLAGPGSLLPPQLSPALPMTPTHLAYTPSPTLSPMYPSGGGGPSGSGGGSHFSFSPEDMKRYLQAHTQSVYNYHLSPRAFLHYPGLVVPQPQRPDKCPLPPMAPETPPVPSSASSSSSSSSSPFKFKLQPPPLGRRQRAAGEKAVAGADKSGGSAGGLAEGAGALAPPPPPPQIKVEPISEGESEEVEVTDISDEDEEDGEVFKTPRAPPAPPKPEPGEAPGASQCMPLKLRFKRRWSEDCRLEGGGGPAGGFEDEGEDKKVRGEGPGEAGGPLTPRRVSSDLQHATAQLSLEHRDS
The settings on record: protein: recombinant; tags: N-terminal GST; dsDNA, one strand shown. An outline of the steps: as §1

For assay [12], the target named is T7, ETV3L (Homo sapiens, UniProt Q6ZN32 1-361).
T7 sequence: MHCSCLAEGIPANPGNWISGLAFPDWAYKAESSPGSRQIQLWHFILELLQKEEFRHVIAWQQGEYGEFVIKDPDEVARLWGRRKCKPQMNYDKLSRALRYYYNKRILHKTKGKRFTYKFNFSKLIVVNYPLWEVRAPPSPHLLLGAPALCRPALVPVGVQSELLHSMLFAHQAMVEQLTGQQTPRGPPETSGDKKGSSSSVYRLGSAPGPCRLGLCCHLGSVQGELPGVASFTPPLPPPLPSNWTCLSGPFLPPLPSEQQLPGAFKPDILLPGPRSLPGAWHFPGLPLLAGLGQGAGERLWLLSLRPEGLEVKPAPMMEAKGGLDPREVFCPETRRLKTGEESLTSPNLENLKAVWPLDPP
To be noted: protein: recombinant; tags: N-terminal GST; dsDNA, one strand shown. The method, boiled down:
as §1

The target in assay [13] is T8, ETS2 (Homo sapiens, UniProt P15036 1-469).
T8 sequence: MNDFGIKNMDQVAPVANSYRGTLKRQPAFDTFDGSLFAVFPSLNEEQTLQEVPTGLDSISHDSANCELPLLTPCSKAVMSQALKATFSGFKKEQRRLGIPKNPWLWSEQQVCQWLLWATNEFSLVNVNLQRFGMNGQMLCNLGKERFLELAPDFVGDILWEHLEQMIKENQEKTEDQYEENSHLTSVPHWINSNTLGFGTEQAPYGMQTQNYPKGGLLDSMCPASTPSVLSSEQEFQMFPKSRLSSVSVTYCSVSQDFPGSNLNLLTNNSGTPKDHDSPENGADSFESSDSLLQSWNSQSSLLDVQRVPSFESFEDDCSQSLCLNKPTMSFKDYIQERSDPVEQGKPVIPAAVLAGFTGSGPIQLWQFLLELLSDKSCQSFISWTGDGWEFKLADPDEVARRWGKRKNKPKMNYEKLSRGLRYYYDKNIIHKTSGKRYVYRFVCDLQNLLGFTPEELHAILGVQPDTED
The settings on record: protein: recombinant; tags: N-terminal GST; dsDNA, one strand shown. The method, boiled down:
as §1

The target of assay [14] is T9, SPDEF (Homo sapiens, UniProt O95238 1-335).
T9 sequence: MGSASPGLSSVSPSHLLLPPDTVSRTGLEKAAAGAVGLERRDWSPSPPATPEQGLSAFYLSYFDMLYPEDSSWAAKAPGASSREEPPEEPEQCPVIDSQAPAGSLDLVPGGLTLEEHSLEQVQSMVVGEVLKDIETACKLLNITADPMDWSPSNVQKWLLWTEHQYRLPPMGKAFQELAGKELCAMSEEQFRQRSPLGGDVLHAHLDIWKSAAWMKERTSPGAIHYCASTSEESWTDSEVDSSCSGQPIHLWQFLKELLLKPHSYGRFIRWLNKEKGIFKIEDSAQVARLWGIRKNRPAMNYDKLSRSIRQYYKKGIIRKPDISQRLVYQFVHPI
To be noted: protein: recombinant; tags: N-terminal GST; dsDNA, one strand shown. An outline of the steps:
as §1

Assay [15] addresses T10, ETV7 (Homo sapiens, UniProt Q9Y603 1-341).
T10 sequence: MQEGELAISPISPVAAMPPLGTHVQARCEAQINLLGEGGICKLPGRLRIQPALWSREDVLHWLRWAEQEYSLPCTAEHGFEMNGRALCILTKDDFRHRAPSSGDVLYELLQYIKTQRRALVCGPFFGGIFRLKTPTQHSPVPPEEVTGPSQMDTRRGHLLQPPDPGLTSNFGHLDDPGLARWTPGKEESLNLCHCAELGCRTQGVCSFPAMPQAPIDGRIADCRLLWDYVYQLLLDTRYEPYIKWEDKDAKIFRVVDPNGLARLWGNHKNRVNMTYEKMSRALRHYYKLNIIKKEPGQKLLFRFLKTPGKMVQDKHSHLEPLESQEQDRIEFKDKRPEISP
To be noted: protein: recombinant; tags: N-terminal GST; dsDNA, one strand shown. The method, boiled down:
as §1

Assay [16] addresses T11, ELF5 (Homo sapiens, UniProt Q9UKW6-2 1-255).
T11 sequence: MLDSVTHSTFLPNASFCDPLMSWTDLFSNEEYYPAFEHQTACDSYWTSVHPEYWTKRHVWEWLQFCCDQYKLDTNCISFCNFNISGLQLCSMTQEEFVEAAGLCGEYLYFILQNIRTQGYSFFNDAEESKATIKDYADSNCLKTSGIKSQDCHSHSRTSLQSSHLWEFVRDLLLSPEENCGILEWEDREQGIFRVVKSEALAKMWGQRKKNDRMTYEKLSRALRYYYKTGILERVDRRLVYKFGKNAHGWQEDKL
To be noted: protein: recombinant; tags: N-terminal GST; dsDNA, one strand shown. An outline of the steps: as §1

For assay [17], the target named is T12, ETV3 (Homo sapiens, UniProt P41162-2 1-143).
T12 sequence: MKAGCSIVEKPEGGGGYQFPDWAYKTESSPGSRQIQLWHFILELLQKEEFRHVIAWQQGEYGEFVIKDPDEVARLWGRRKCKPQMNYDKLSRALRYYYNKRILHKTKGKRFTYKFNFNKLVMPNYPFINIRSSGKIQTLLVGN
To be noted: protein: recombinant; tags: N-terminal GST; dsDNA, one strand shown. An outline of the steps:
as §1

Assay [18] deals with ETV6 (Homo sapiens, UniProt P41212 1-452). The settings on record: protein: recombinant; tags: N-terminal GST; dsDNA, one strand shown. The method, boiled down:
as §1

ETV6, sequence (P41212 whole entry): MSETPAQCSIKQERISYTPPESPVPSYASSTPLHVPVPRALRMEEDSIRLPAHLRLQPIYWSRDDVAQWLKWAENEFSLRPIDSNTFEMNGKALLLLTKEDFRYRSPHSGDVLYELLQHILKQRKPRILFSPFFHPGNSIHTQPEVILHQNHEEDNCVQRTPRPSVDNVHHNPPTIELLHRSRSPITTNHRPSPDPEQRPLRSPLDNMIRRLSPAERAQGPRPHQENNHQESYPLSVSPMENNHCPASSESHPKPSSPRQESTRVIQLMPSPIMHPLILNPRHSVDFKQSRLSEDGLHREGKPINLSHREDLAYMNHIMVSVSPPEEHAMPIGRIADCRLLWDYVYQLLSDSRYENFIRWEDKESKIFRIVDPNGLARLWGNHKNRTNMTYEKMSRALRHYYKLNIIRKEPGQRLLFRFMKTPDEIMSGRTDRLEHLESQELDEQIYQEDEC
ELF4, sequence (Q99607 whole entry): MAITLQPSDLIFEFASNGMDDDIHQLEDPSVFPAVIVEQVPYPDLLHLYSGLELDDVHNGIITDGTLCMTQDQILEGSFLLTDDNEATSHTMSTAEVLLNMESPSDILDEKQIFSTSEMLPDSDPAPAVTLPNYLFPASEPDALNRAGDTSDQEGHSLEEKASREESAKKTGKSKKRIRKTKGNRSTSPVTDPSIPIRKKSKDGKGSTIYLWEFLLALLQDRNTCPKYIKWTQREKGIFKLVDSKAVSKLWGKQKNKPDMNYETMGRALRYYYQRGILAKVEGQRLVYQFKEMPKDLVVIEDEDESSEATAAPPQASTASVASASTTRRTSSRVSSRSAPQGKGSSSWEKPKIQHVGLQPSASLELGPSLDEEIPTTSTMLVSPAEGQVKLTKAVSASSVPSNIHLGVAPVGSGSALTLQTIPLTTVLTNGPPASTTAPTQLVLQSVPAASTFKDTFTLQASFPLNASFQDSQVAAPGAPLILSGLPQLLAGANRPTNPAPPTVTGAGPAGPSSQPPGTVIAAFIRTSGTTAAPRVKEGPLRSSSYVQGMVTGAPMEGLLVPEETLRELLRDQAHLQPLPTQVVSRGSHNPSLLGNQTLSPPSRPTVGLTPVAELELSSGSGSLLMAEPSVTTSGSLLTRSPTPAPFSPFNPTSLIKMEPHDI
HSF1, sequence (Q00613 whole entry): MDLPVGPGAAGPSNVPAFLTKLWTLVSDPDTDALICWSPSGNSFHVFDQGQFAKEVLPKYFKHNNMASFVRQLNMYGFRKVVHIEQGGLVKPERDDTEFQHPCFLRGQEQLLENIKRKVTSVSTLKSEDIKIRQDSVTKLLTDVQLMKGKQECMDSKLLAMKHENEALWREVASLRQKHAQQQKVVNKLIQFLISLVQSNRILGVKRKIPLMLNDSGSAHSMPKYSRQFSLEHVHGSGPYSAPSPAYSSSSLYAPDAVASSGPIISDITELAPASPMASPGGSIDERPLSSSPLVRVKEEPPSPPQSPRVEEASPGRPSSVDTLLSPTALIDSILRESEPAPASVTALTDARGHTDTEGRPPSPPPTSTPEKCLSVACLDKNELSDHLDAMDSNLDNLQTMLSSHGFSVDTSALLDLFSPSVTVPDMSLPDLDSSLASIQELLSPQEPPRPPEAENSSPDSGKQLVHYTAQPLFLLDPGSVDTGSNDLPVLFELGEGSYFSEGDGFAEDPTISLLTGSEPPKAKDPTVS
ETV1, sequence (P50549 whole entry): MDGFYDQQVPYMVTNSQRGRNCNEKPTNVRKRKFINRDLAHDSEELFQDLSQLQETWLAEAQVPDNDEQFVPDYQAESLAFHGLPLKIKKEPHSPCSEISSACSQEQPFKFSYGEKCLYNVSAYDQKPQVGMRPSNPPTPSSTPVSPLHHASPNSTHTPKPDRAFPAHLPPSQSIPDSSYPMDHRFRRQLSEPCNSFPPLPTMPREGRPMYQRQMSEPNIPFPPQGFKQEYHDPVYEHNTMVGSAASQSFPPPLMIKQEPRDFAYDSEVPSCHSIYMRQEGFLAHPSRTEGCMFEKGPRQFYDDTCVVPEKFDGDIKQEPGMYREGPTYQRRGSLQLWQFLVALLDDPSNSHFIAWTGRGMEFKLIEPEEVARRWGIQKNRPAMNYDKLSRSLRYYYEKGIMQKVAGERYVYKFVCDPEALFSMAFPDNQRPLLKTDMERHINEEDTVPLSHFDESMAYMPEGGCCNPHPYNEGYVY
ETV5, sequence (P41161 whole entry): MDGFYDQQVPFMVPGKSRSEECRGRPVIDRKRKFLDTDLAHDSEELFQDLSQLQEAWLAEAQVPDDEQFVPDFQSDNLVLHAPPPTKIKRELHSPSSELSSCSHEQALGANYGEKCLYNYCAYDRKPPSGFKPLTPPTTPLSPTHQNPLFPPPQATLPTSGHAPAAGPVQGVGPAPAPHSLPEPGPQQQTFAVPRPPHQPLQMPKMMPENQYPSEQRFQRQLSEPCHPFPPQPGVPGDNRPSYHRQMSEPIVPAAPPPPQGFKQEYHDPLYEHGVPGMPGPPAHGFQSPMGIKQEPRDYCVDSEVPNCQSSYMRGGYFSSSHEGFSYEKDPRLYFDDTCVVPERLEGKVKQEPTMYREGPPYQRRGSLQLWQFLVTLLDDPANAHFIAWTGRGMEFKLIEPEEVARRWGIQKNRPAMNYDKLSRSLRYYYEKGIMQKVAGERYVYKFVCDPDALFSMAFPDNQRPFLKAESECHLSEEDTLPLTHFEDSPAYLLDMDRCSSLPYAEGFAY
CRX, sequence (O43186 whole entry): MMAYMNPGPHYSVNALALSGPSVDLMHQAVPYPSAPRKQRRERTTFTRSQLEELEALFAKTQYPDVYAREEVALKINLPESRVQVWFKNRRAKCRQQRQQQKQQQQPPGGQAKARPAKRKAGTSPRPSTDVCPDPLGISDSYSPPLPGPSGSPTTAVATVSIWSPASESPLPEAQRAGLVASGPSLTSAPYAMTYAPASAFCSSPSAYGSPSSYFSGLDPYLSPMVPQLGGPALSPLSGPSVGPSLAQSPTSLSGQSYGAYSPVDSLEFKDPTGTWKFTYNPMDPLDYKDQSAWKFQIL

As for CCGTCT, the binding signal in [1] is 1.3 fold enrichment (6-mer frequency, TF over GST control); in assay [2], 1.36 fold enrichment (6-mer frequency, TF over GST control); in [3] it was 1.29 fold enrichment (6-mer frequency, TF over GST control); in [4], 1.45 fold enrichment (6-mer frequency, TF over GST control); in assay [5] it was 1.37 fold enrichment (6-mer frequency, TF over GST control); in assay [6], 1.4 fold enrichment (6-mer frequency, TF over GST control). For the same sequence, the binding signal in [7] was 1.32 fold enrichment (6-mer frequency, TF over GST control); in assay [8], 1.25 fold enrichment (6-mer frequency, TF over GST control); in [9], 1.26 fold enrichment (6-mer frequency, TF over GST control); in assay [10] it was 1.38 fold enrichment (6-mer frequency, TF over GST control); in assay [11], 1.28 fold enrichment (6-mer frequency, TF over GST control); in assay [12], 1.4 fold enrichment (6-mer frequency, TF over GST control). Further, the binding signal in assay [13] is 1.29 fold enrichment (6-mer frequency, TF over GST control); in assay [14] it was 1.42 fold enrichment (6-mer frequency, TF over GST control); in [15], 1.26 fold enrichment (6-mer frequency, TF over GST control); in assay [16], 1.39 fold enrichment (6-mer frequency, TF over GST control); in [17], 1.36 fold enrichment (6-mer frequency, TF over GST control); in assay [18], 1.39 fold enrichment (6-mer frequency, TF over GST control).

(Values after PMC7862700, “An all-to-all approach to the identification of sequence-specific readers for epigenetic DNA modifications on cytosine”.)
